# In PubChem BioAssay AID504411 (The Scripps Research Institute Molecular Screening Center, 2011):
# About 200 (0.059%) of roughly 340,000 compounds were called active. The sample as a whole holds a higher share of actives than the screen did. Values without a mark were called inactive. Cut-off read from the data, not from the text of the source: active = inhibition above about 34%; inactive = the rest.
# Target: Diacylglycerol lipase-beta (Homo sapiens) (UniProt Q8NCG7)
# Assay: inhibition of human DAGLB hydrolase activity – biochemical, fluorescence, HTS, primary screen (AID 504411);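 note: 0% = enzyme with vehicle and 100% = wells lacking enzyme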
# Details: HEK293T DAGLB membrane lysate, EnzChek fluorogenic substrate; at 5.17 µM; active compounds read high
# Chain of Diacylglycerol lipase-beta (Homo sapiens) (Q8NCG7 whole entry, looked up): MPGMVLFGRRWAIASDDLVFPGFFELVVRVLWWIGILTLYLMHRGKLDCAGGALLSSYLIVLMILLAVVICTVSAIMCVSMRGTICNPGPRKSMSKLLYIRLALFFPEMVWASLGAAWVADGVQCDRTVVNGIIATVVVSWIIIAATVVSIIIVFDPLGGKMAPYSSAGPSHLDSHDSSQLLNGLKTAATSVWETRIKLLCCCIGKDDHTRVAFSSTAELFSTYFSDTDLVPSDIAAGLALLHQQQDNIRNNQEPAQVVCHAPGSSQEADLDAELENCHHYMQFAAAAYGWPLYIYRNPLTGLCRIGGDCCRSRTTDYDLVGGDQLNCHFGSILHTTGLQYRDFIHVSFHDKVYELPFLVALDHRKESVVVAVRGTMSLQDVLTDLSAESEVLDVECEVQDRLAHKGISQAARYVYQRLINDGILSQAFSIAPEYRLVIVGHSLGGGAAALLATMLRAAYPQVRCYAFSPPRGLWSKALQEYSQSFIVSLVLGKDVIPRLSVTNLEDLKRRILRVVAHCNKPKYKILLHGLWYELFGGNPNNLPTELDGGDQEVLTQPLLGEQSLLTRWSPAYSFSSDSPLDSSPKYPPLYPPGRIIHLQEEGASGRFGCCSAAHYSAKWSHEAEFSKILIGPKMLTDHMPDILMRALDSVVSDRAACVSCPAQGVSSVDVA
row,SMILES,inhibition
1,Cc1cc(=O)n2nc(N3CCCC(C(=O)NCc4cccc(Cl)c4)C3)sc2n1 (configuration not stated),-0.02%
2,COc1cccc(/C=C2\SC(=S)N(CCCC(=O)N3CCOCC3)C2=O)c1,-4.26%
3,CCOc1nnc(C)c2c(C)n(-c3cccc(Cl)c3)nc12,-5.36%
4,Cn1c(-c2ccc(C(=O)c3ccccc3)s2)nc2ccccc21,-0.73%
5,CCOC(=O)c1cnc2ccc(F)cc2c1Nc1ccc2c(c1)OCCO2,-13.6%
6,COc1cccc(/C=N/Nc2ccc(S(=O)(=O)Nc3ccccc3C(=O)O)cc2[N+](=O)[O-])c1O,39.5% (active)
7,CCOC(=O)C1=NN(c2ccc(Cl)cc2)/C(=C/C2=NCCc3cc(OC)c(OC)cc32)S1,3.17%
8,COc1ccc(S(=O)(=O)Nc2ccccc2C(=O)N2CCCC2)cc1C,0.86%
9,COCc1ccc(CN2CCC(Oc3ccc(C(=O)NCc4ccccn4)cc3)CC2)o1,-0.42%
10,O=C(Oc1cccc(N2C(=O)C3C4c5ccccc5C(c5ccccc54)C3C2=O)c1)c1ccco1 (configuration not stated),34.9% (active)
11,CC(=O)c1c(C)[nH]c(C(=O)CN2C(=O)NC(C)(C)C2=O)c1C,2.12%
12,COC(=O)c1cccc(N2C(=O)C3C4C=CC(CC4)C3C2=O)c1 (configuration not stated),-2.32%
13,CSC1=N/C(=C\C=C\c2cccs2)C(=O)S1,6.62%
14,CCCN(CCC)S(=O)(=O)c1ccc(C(=O)N2CC3CCC(CC3)C2)cc1,-8.08%
15,COC(=O)CC1=NN(c2nc(C)cc(C)n2)C(=O)C1,-2.2%
16,CN(c1ccc(OCC(=O)OCC(=O)Nc2cccc([N+](=O)[O-])c2)cc1)S(=O)(=O)c1ccc(F)cc1,-2.67%
17,CCOC(=O)N1CCC(O)(c2cc(C)c(C)cc2C)CC1,-4.76%
18,COc1ccc(NC(=O)C[C@H]2C(=O)N(CCc3ccccc3)C[C@@H]2C)cc1,-3.33%
19,Nc1ccc(Cl)c(S(=O)(=O)Nc2ccccc2Cl)c1,2.95%

row,SMILES,inhibition
1,c1ccc2c(c1)OCCOCCOCCO2,0.06%
2,C=CCNC(=S)N1CCN(CCN=Cc2c(C)[nH]n(-c3ccc([N+](=O)[O-])cc3)c2=O)CC1,1.77%
3,COc1ccccc1NS(=O)(=O)N(C)C,-1.14%
4,COc1cc(NC(=O)CCS(=O)(=O)c2ccc3c(c2)oc(=O)n3C)cc(OC)c1,-2.39%
5,COCc1ccc(C(=O)N2CCc3c([nH]c4ccccc34)C2c2ccccn2)s1 (configuration not stated),2.71%
6,CC1CCN(S(=O)(=O)c2ccc3ncn(CC(=O)N(C)C4CCCCC4)c(=O)c3c2)CC1,-3.62%
7,Cc1ccc2cccc(O)c2[n+]1[O-],1.39%
8,COc1cc(CCC(=O)N2CCN(c3ccccc3Cl)CC2)cc(OC)c1OC,-2.89%
9,O=C(O)CC(c1ccccc1F)N1Cc2ccccc2C1=O (configuration not stated),1.06%
10,COC(=O)C(=Nc1ccccc1)/C(C(=O)C(=O)N(C)c1ccccc1)=C(\O)c1ccc(Cl)cc1,4.54%
11,Cc1nc2ccc(S(=O)(=O)N(C)CC(=O)NC(C)c3ccccc3)cc2s1 (configuration not stated),1.36%
12,CN(C)c1ccc(NC(=O)CN2C3CCCC2CC(NC(=O)c2ccccc2)C3)cc1 (configuration not stated),0.94%
13,O=C(NNc1c2ccccc2nc2ccccc12)c1cc2ccccc2cc1O,64% (active)
14,COc1ccc(CCNC(=O)c2ccc(NC(=O)CC3SC(N4CCCCC4)=NC3=O)cc2)cc1OC (configuration not stated),2.1%
15,COc1ccc(C(=O)NCc2ccc(C)cc2)cc1S(=O)(=O)N1CCCC1,-0.31%
16,O=c1oc(-c2ccccc2NS(=O)(=O)c2ccc(Cl)cc2)nc2ccccc12,6.09%
17,C=CCC(NCCCO)c1cccc(OC)c1OC (configuration not stated),-0.64%
18,CC(=O)c1nn(-c2cccc(C(F)(F)F)c2)c(=O)[nH]c1=O,-0.12%
19,O=C(Nc1nnc(CCN2CCCCC2)s1)c1cccc(Cl)c1,0.09%

row,SMILES,inhibition
1,O=c1c2ccccc2nc2n1C(CSCc1cccc(C(F)(F)F)c1)CS2 (configuration not stated),-3.32%
2,CCC1C=C(c2ccccc2)C=CN=C1N(CC)CC (configuration not stated),-3.08%
3,COc1ccc(N(CC(=O)N2CCOCC2)S(=O)(=O)c2ccccc2)cc1Cl,-0.45%
4,CC(Sc1nncn1C)C(=O)Nc1cc(C(F)(F)F)ccc1N1CCOCC1 (configuration not stated),0.9%
5,CC(=O)Nc1ccc(N2C(=O)C3C4CC(=O)C(c5ccccc54)C3C2=O)cc1 (configuration not stated),2.73%
6,CN1CCC(=NNC(=O)CN(c2cccc(Cl)c2)S(C)(=O)=O)CC1,-3.34%
7,O=C(CCc1ccc(O)cc1)NN=Cc1cc(Br)ccc1O,3.63%
8,O=C1N(c2ccc(Cl)cc2)C(c2ccc(Cl)cc2)N2CCCN12 (configuration not stated),-1.46%
9,COc1cccc(N(C(=O)CNC(=O)c2ccco2)C(C(=O)NC2CCCCC2)c2cccnc2)c1 (configuration not stated),-2.11%
10,CC1Cc2ccccc2N1C(=O)c1cc2sccc2n1Cc1ccccc1 (configuration not stated),-8.28%
11,O=C(NCCCN1CCOCC1)c1cnn2c(-c3ccccc3)cc(-c3ccccc3)nc12,1.48%
12,Cc1sc(NC(=O)C2C3CCC(O3)C2C(=O)O)c(C(=O)OC(C)C)c1-c1ccc(Cl)cc1 (configuration not stated),6.11%
13,O=C(N[C@@H]1C/C=C\C[C@@H](CC(=O)N(CCO)Cc2ccccc2)C(=O)N[C@H](Cc2ccccc2)COC1=O)OCC1c2ccccc2-c2ccccc21,-1.54%
14,COc1cc(C2C(C(=O)c3sc(C)nc3C)=C(O)C(=O)N2CCN(C)C)cc(OC)c1OC (configuration not stated),0.65%
15,COc1ccc(C2=NS(=O)(=O)N(C)C(C(=O)NC(C)c3ccccc3)=C2)cc1 (configuration not stated),-1.27%
16,CN(C(=O)CN1C(=O)CCSc2ccc(S(=O)(=O)N3CCCC3)cc21)c1ccccc1,3.08%
17,CCCCn1c(N)c(N(CC(C)C)C(=O)C2CSC3(C)CCC(=O)N23)c(=O)[nH]c1=O (configuration not stated),0.2%
18,Cc1oc2cc(Br)c(O)c(Br)c2c1C(=O)c1ccccc1,-1.78%
19,CCN(CC(=O)Nc1ccc(NC(C)=O)cc1)C(=O)CSC(=S)N1CCCC1,-0.87%
